miR122 inh – raises miR-122 sensor activity in Huh7 cells. hit rate 0.14% among 340,000. Huh7 psiCHECK-miR122 Renilla luciferase sensor, 48 h. activation, % at 12.5 µM;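 active = mean activation of 30% or more, with every replicate also reaching 30%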;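 note: 0% = median of neutral control wells and 100% = median of positive control wells; higher luciferase signal means stronger suppression of miR-122 activity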
* = called active by the depositor. The entries come from a sample that favours hits as a whole.

SMILES	miR122 inh
C[C@H]1CN([C@@H](C)CO)C(=O)c2cc(C#CCc3ccccc3)cnc2O[C@H]1CN(C)Cc1cccc(C(=O)O)c1	1.4
CC(C)CC#Cc1cnc2c(c1)C(=O)N([C@@H](C)CO)C[C@@H](C)[C@@H](CN(C)Cc1ccc(F)cc1)O2	7.2
COc1cccc(-c2ccc3c(c2)O[C@@H](CN(C)CC2CC2)[C@@H](C)CN([C@H](C)CO)S3(=O)=O)c1	5.2
CCC(=O)Nc1ccc2c(c1)OC[C@@H](C)N(C(=O)CN1CCOCC1)C[C@@H](C)[C@@H](OC)CN(C)C2=O	-15.5
C[C@@H]1CN([C@@H](C)CO)S(=O)(=O)c2ccc(C#CCC3CCCC3)cc2O[C@H]1CN(C)C(=O)CN(C)C	3.8
CC(C)CC#Cc1cnc2c(c1)C(=O)N([C@@H](C)CO)C[C@@H](C)[C@@H](CN(C)C(=O)Cc1ccccc1)O2	9.2
CO[C@@H]1CN(C)C(=O)c2ccc(NC(=O)NC(C)C)cc2OC[C@@H](C)NC[C@@H]1C	-1.0
CCCNC(=O)N(C)C[C@H]1Oc2ncc(C#CC(C)C)cc2C(=O)N([C@H](C)CO)C[C@@H]1C	7.4
CCC(=O)Nc1ccc2c(c1)OC[C@H](C)N(Cc1ccccc1F)C[C@H](C)[C@H](OC)CN(C)C2=O	0.9
Cc1ccc(-c2ccc3c(c2)O[C@H](CN(C)C(=O)CC2CC2)[C@H](C)CN([C@H](C)CO)S3(=O)=O)cc1	40.1*
Cc1cc(C(=O)Nc2cccc3c2O[C@H](CN(C)Cc2ccc(C(F)(F)F)cc2)[C@@H](C)CN([C@H](C)CO)C3=O)n(C)n1	-276.3
CCCNC(=O)N(C)C[C@H]1Oc2cc(C#Cc3cccc(F)c3)ccc2S(=O)(=O)N([C@H](C)CO)C[C@H]1C	2.7
COc1cc(/C=C2/CCC/C(=C\c3cc(O)c(OC)c(Cl)c3)C2=O)cc(Cl)c1O	-113.4
CN(C(=O)C12CC3CC(CC(C3)C1)C2)C1CCS(=O)(=O)C1 (stereo not drawn)	36.2*
COc1ccc(S(=O)(=O)Nc2cc(C)cc(C)n2)c2ccccc12	30.9*
C[C@@H]1CN([C@@H](C)CO)C(=O)c2cc(-c3cccc(C(=O)N(C)C)c3)cnc2O[C@@H]1CN(C)C(=O)Cc1ccccn1	-0.4
C[C@H]1CN([C@@H](C)CO)C(=O)c2cc(C3=CCCCC3)cnc2O[C@@H]1CN(C)CC1CCOCC1	-2.9
C/C=C/c1ccc2c(c1)O[C@@H](CN(C)C(=O)c1ccc3c(c1)OCO3)[C@H](C)CN([C@@H](C)CO)S2(=O)=O	-31.5
CCCCCOC(=O)c1[nH]c2c(c1C)C(=O)CC(c1ccco1)C2 (stereo not drawn)	-121.0
C[C@@H]1CN([C@H](C)CO)C(=O)c2cccc(NS(C)(=O)=O)c2O[C@H]1CN(C)Cc1ccc(C(F)(F)F)cc1	-92.7
C[C@H](CO)N1C[C@H](C)[C@H](CN(C)Cc2ccc(C(=O)Nc3ccccc3N)cc2)Oc2ccc(NS(=O)(=O)c3cccs3)cc2CC1=O	-103.9
COc1cccc(-c2ccc3c(c2)O[C@H](CN(C)C(=O)C2CCCCC2)[C@H](C)CN([C@H](C)CO)S3(=O)=O)c1	-15.4
CCCCCCCCCn1c2c(c(=N)c3c1CCC3)CCC2	47.1*
CN1C(=O)c2cc(NC(=O)c3ccc(C(F)(F)F)cc3)ccc2OC[C@@H]2O[C@H](CC(=O)NC3Cc4ccccc4C3)CC[C@H]21	36.7*
O=C(COc1cccc2ccccc12)Nc1nc2ccccc2[nH]1	31.8*
SMILES	miR122 inh
COc1ccccc1-c1ccc2c(c1)O[C@@H](CN(C)S(=O)(=O)c1ccc(C)cc1)[C@H](C)CN([C@@H](C)CO)S2(=O)=O	3.4
C[C@H](CO)N1C[C@H](C)[C@H](CN(C)Cc2ccc(C(=O)Nc3ccccc3N)cc2)Oc2ccc(NC(=O)C3CC3)cc2CC1=O	-165.3
C[C@@H]1CN([C@@H](C)CO)C(=O)c2cc(N(C)C)ccc2O[C@@H]1CN(C)C(=O)Nc1ccc(F)cc1	-102.5
COCC(=O)N(C)C[C@@H]1Oc2cc(-c3cncnc3)ccc2S(=O)(=O)N([C@H](C)CO)C[C@@H]1C	0.2
C[C@H]1CN([C@@H](C)CO)S(=O)(=O)c2ccc(C#CC3CC3)cc2O[C@H]1CN(C)C(=O)C1CC1	-13.7
COCC(=O)Nc1ccc2c(c1)[C@@H]1C[C@H](CC(=O)NCc3ccccc3)O[C@H](CO)[C@@H]1O2	-95.1
CCC(=O)N(C)C[C@H]1Oc2ncc(C#C[C@H](C)O)cc2C(=O)N([C@@H](C)CO)C[C@H]1C	0.7
Cc1cccc(NS(=O)(=O)c2cccc(C(=O)N3CCCCCCC3)c2)c1	-162.7
CN1C(=O)c2cc(NS(=O)(=O)c3ccc(Cl)cc3)ccc2OC[C@H]2O[C@H](CC(=O)N3CCc4ccccc4C3)CC[C@@H]21	33.3*
C[C@H](CO)N1C[C@H](C)[C@@H](CN(C)C(=O)Nc2ccc(F)cc2)Oc2c(NS(=O)(=O)c3ccccc3)cccc2C1=O	-128.4
COc1ccc(C(=O)Nc2ccc3c(c2)OC[C@H](C)N(C)C[C@@H](C)[C@H](OC)CN(C)C3=O)cc1	-0.7
CC(C)CC#Cc1cnc2c(c1)C(=O)N([C@@H](C)CO)C[C@@H](C)[C@H](CN(C)C(=O)CC1CC1)O2	8.5
COc1ccccc1S(=O)(=O)N(C)C[C@@H]1Oc2ncc(-c3ccc(C)cc3)cc2C(=O)N([C@@H](C)CO)C[C@H]1C	3.6
CO[C@@H]1CN(C)C(=O)c2ccc(NC(=O)CN(C)C)cc2OC[C@@H](C)N(C(=O)C2CCCCC2)C[C@H]1C	-1.0
COc1ccc(Oc2ccc(N/C=C3\CCCC3=O)cc2)cc1	35.9*
Cc1ccc(S(=O)(=O)N(C)C[C@H]2Oc3cc(C#CC4CCCC4)ccc3S(=O)(=O)N([C@@H](C)CO)C[C@H]2C)cc1	-60.8
C[C@H](CO)N1C[C@H](C)[C@H](CN(C)S(=O)(=O)c2cn(C)cn2)Oc2ncc(-c3cccc(C(F)(F)F)c3)cc2C1=O	4.5
COc1cccc(C#Cc2ccc3c(c2)O[C@H](CN(C)S(=O)(=O)c2ccccc2F)[C@@H](C)CN([C@@H](C)CO)S3(=O)=O)c1	-1.2
C[C@@H]1CN([C@@H](C)CO)C(=O)c2cc(C#Cc3ccccn3)cnc2O[C@@H]1CN(C)Cc1cncnc1	-7.0
C/C=C/c1cnc2c(c1)C(=O)N([C@@H](C)CO)C[C@@H](C)[C@H](CN(C)C(=O)c1cccnc1)O2	-1.1
COc1ccccc1C#Cc1ccc2c(c1)O[C@@H](CN(C)Cc1ccncc1)[C@@H](C)CN([C@@H](C)CO)S2(=O)=O	6.1
CCC(=O)Nc1ccc2c(c1)OC[C@H](C)N(Cc1ccccc1F)C[C@@H](C)[C@H](OC)CN(C)C2=O	-0.6
Cc1cc(C)cc(NC(=O)c2ccc(CSc3nnc(C)s3)cc2)c1	33.9*
C[C@H]1CN([C@@H](C)CO)S(=O)(=O)c2ccc(Br)cc2O[C@@H]1CN(C)C(=O)Nc1ccc2c(c1)OCO2	-1.3
C[C@@H]1CN([C@H](C)CO)C(=O)c2cc(-c3ccc(F)cc3)cnc2O[C@@H]1CN(C)CC1CCOCC1	5.1
c1ccc(-c2nnc3n2CCCC3)cc1	32.9*
Cc1noc(C)c1S(=O)(=O)N(C)C[C@@H]1Oc2c(NC(=O)c3cnccn3)cccc2C(=O)N([C@@H](C)CO)C[C@@H]1C	-166.0
COCC#Cc1cnc2c(c1)C(=O)N([C@H](C)CO)C[C@H](C)[C@H](CN(C)C(=O)Nc1c(C)noc1C)O2	-22.3
COc1cc2nc(C3CCC3)n(NC(=O)C3CCCC(OC)C3)c(=O)c2cc1OC (stereo not drawn)	34.4*

Source: PubChem BioAssay
